The record followed here is PubChem BioAssay (NCI).

Among the test systems are DU-145 prostate; K-562 leukemia; MALME-3M melanoma; MDA-MB-231 breast; RXF 393 renal; SF-268 CNS; SF-295 CNS; SF-539 CNS; UACC-257 melanoma; M14 melanoma.
Common to all, as to experiment: NCI-60 one-dose screen, 48 h (100 = growth as untreated, 0 = no growth, -100 = all killed)
Details in all cases: 10 µM

About 83,000 compounds went through this panel and 20% of them were active in at least one assay; those are over-represented in the sample as a whole.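 Cells were grown in 96-well plates and exposed to the test compound at a single concentration for 48 hours; results are reported as percent growth, with values below 10 considered active.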 A number with no mark means an inactive call. Calls of active or inactive are those of the source.

Take `CC(C)(C)OC(=O)N1CCc2c(sc3ncnc(N/N=C/c4ccc(Br)cc4)c23)C1`: the growth in the assay with DU-145 prostate is 92.6%; in the assay on K-562 leukemia, 15.1%; with MALME-3M melanoma, 51.3%; in the assay on MDA-MB-231 breast, 73.2%; in the assay with RXF 393 renal it was 66.4%; with SF-268 CNS, 82.2%. Further, the growth was 49% in the assay with SF-295 CNS, 60.7% in the assay with SF-539 CNS, 73.4% in the assay with UACC-257 melanoma and 47.7% in the assay on M14 melanoma.

For the molecule `CCOC(=O)c1cc(C(=O)c2ccc(OC)c(OC)c2)n2ccncc12`, the growth in the assay with DU-145 prostate was 102%; in the assay with K-562 leukemia, 87.5%; with MALME-3M melanoma it was 112%; in the assay on MDA-MB-231 breast, 91.4%; in the assay with RXF 393 renal it was 106%; with SF-268 CNS, 109%. Moreover, the growth with SF-295 CNS was 102%; in the assay with SF-539 CNS, 99.3%; in the assay on UACC-257 melanoma, 102%; in the assay with M14 melanoma it was 102%.

For the molecule `COc1ccc2nc(-c3ccc(Cl)cc3)cc(-c3nnc(SC/C(=N\O)c4ccccc4)n3-c3ccccc3)c2c1`, the growth with DU-145 prostate was 84.3%; with K-562 leukemia it was 59%; in the assay on MALME-3M melanoma, 118%; in the assay on MDA-MB-231 breast, 86.3%; in the assay with RXF 393 renal it was 66.7%; with SF-268 CNS it was 83.5%. Further, the growth in the assay with SF-295 CNS was 102%; in the assay with SF-539 CNS, 103%; in the assay on UACC-257 melanoma it was 72.1%; with M14 melanoma, 78.6%.

For the molecule `Cc1c2cnccc2c(C)c2c1oc1ccccc12`, the growth is 54.1% in the assay with DU-145 prostate; 77.2% in the assay with K-562 leukemia; 62.7% in the assay with MALME-3M melanoma; 111% in the assay with MDA-MB-231 breast; 71.5% in the assay with RXF 393 renal; 73.8% in the assay with SF-268 CNS. Moreover, the growth with SF-295 CNS was 74.9%; in the assay with SF-539 CNS, 96.6%; in the assay with UACC-257 melanoma it was 86.8%; with M14 melanoma it was 81.6%.

Take `CNS(=O)(=O)Oc1ccc(-c2sc3cc(OS(=O)(=O)NC)ccc3c2C(=O)c2ccc(OCCN3CCCCC3)cc2)cc1`: the growth in the assay with DU-145 prostate is 98.2%; in the assay with K-562 leukemia, 9.88% (active); in the assay with MALME-3M melanoma it was 57.7%; in the assay with MDA-MB-231 breast, 79.1%; in the assay with RXF 393 renal it was 38.8%; in the assay on SF-268 CNS, 87.9%. Further, the growth in the assay with SF-295 CNS is 89.3%; in the assay with SF-539 CNS it was 65%; in the assay with UACC-257 melanoma, 70%; with M14 melanoma it was 65.7%.

Turning to `COc1ccc(/C=C2\CCCC3=C2N=C2SC(C)=CN2C3c2ccc(OC)cc2)cc1` (stereo not given), the growth in the assay with DU-145 prostate was 107%; in the assay on K-562 leukemia, 96.1%; in the assay on MALME-3M melanoma, 80%; in the assay with MDA-MB-231 breast it was 101%; in the assay on RXF 393 renal it was 102%; in the assay on SF-268 CNS, 116%. Moreover, the growth was 106% in the assay with SF-295 CNS, 111% in the assay with SF-539 CNS, 90.9% in the assay with UACC-257 melanoma and 98.8% in the assay with M14 melanoma.

On to `COc1cc2cc(Oc3ccc(NC(=O)Nc4ccc(C(F)(F)F)cc4)cc3)c(C)nc2cc1OC`, for which the growth in the assay with DU-145 prostate is 71.4%; with K-562 leukemia, 57.1%; in the assay with MALME-3M melanoma it was 82.9%; in the assay on MDA-MB-231 breast, 80.9%; in the assay on RXF 393 renal it was 6.29% (active); with SF-268 CNS, 79.3%. Further, the growth in the assay with SF-295 CNS was 56%; in the assay on SF-539 CNS, 96.9%; in the assay on UACC-257 melanoma, 66.5%; with M14 melanoma, 95.2%.

For `COc1ccc(-c2n[nH]nc2-c2cc(OC)c3c(c2OC)OCO3)cc1`, the growth in the assay on DU-145 prostate was 10.2%; with K-562 leukemia it was 10.7%; in the assay with MALME-3M melanoma it was 61.7%; in the assay with MDA-MB-231 breast it was 32%; in the assay with RXF 393 renal it was -9.08% (active); with SF-268 CNS it was 48.8%. In addition, the growth with SF-295 CNS was 4.67% (active); in the assay on SF-539 CNS it was -2.99% (active); in the assay with UACC-257 melanoma it was 48%; in the assay with M14 melanoma, 20.6%.

With `CC(C)(C)OC(=O)N1CCc2c(sc3ncnc(N/N=C/c4cccc5ccccc45)c23)C1`, the growth with DU-145 prostate is 49.7%; with K-562 leukemia, 7.07% (active); in the assay on MALME-3M melanoma it was 49.9%; in the assay with MDA-MB-231 breast, 45.6%; in the assay on RXF 393 renal, 2.63% (active); with SF-268 CNS it was 46.7%. Also, the growth in the assay on SF-295 CNS is 1.31% (active); in the assay on SF-539 CNS, -11.3% (active); in the assay on UACC-257 melanoma, 40.6%; in the assay on M14 melanoma it was 20.3%.

Consider `O=C(NCCNC(=O)c1ccc(F)cc1)Nc1ccc(-n2cc(-c3ccncc3)c(-c3ccc(Cl)c(O)c3)n2)cc1`, for which the growth was 2.26% (active) in the assay on DU-145 prostate; 6.23% (active) in the assay with K-562 leukemia; 3.35% (active) in the assay with MALME-3M melanoma; -29.1% (active) in the assay on MDA-MB-231 breast; 3.36% (active) with RXF 393 renal; 5.76% (active) in the assay with SF-268 CNS. Further, the growth was -59.1% (active) in the assay with SF-295 CNS, -37.7% (active) with SF-539 CNS, 24.1% in the assay on UACC-257 melanoma and -44.4% (active) in the assay with M14 melanoma.

In the case of `Cc1cc(CCNC=O)c(C)c2c1sc1ccccc12`, the growth in the assay on DU-145 prostate was 112%; in the assay on K-562 leukemia it was 97.2%; in the assay on MALME-3M melanoma it was 105%; with MDA-MB-231 breast, 79.9%; in the assay on RXF 393 renal it was 80%; in the assay with SF-268 CNS, 92.5%. The growth in the assay on SF-295 CNS is 94.8%; with SF-539 CNS it was 87.2%; in the assay on UACC-257 melanoma it was 90.1%; in the assay on M14 melanoma, 118%.

Consider `CCN(CC)CCOc1ccc2c(c1O)C(=O)c1ccccc1C2=O`, for which the growth in the assay with DU-145 prostate is 95.4%; in the assay on K-562 leukemia, 71.6%; in the assay with MALME-3M melanoma it was 109%; with MDA-MB-231 breast, 82.8%; with RXF 393 renal, 77.7%; in the assay with SF-268 CNS it was 90.1%. Also, the growth in the assay on SF-295 CNS is 91.5%; in the assay on SF-539 CNS it was 91.9%; in the assay on UACC-257 melanoma, 94.7%; in the assay with M14 melanoma it was 92%.

On to `CN(C)CCOc1ccccc1NC1=C(Cl)C(=O)C(Nc2ccccc2OCCN(C)C)=C(Cl)C1=O`, for which the growth with DU-145 prostate was 84.7%; in the assay on K-562 leukemia, -12.6% (active); in the assay on MALME-3M melanoma, 64.7%; with MDA-MB-231 breast it was 53.1%; with RXF 393 renal, 68.5%; with SF-268 CNS, 86%. In addition, the growth was 103% with SF-295 CNS, 101% in the assay with SF-539 CNS, 85.2% in the assay with UACC-257 melanoma and 92.9% in the assay on M14 melanoma.
